In PubChem BioAssay (NCI) one finds growth data, which are given here for 13 compounds.

This is part of a sample that, as a whole, favours compounds with a hit. Of some 83,000 tested, about 20% had one in any assay.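 Growth was measured after 48 h exposure to one concentration of compound in 96-well plates. Values under 10 count as active.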 Values without a mark were called inactive. Calls of active or inactive are those of the source.

Some test systems named below: NCI-H23 lung; NCI-H226 lung; NCI-H322M lung; HOP-62 NSCLC; NCI-H460 lung; HOP-92 NSCLC; NCI-H522 lung; A549/ATCC NSCLC; 786-0 renal; COLO 205 colon.
Common to all, as to experiment: NCI-60 one-dose screen, 48 h (100 = growth as untreated, 0 = no growth, -100 = all killed)
Holding throughout (conditions): 10 µM unless noted

Take `c1csc(-c2c3ccc(=[N+]4CCCCC4)cc-3oc3cc(N4CCCCC4)ccc23)c1`: the growth with NCI-H23 lung is -71.3% (active); with NCI-H226 lung it was -81.7% (active); in the experiment on NCI-H322M lung, -78.5% (active); in the experiment on HOP-62 NSCLC, -60.6% (active); in the experiment on NCI-H460 lung it was -57.3% (active); in the experiment on HOP-92 NSCLC, -64.7% (active). The growth is -70% (active) in the experiment with NCI-H522 lung, -56.2% (active) with A549/ATCC NSCLC, -92.5% (active) in the experiment with 786-0 renal and -61.5% (active) in the experiment on COLO 205 colon.
`O=C(CCc1nnc(CN(c2ccccc2)c2ccccc2)o1)c1nc2ccccc2[nH]1`: the growth is 85.1% with NCI-H23 lung; 107% with NCI-H226 lung; 84.4% with NCI-H322M lung; 89.1% with HOP-62 NSCLC; 99.6% in the experiment on NCI-H460 lung; 60.6% in the experiment on HOP-92 NSCLC. In addition, the growth with NCI-H522 lung was 73.9%; in the experiment with A549/ATCC NSCLC it was 94.7%; with 786-0 renal it was 100%; in the experiment on COLO 205 colon, 102%.
As for `COc1cc(C2CC(=O)Nc3c2c(C)nn3-c2nc3ccccc3[nH]2)c(OC)c(OC)c1OC` (stereo not given), the growth is 82.6% in the experiment with NCI-H23 lung; 89.7% in the experiment on NCI-H226 lung; 95.2% in the experiment on NCI-H322M lung; 44.3% in the experiment with HOP-62 NSCLC; 39% in the experiment on NCI-H460 lung; 75.7% in the experiment on HOP-92 NSCLC. For the same compound, the growth with NCI-H522 lung was 33.3%; in the experiment with A549/ATCC NSCLC, 43.2%; in the experiment on 786-0 renal, 27.6%; with COLO 205 colon, 41.2%.
For the compound `Cc1ccc(Cc2cnc(NC(=O)c3ccc4noc(-c5ccccc5)c4c3)s2)cc1`, the growth was 94.4% in the experiment on NCI-H23 lung; 88.3% in the experiment with NCI-H226 lung; 88.5% in the experiment with NCI-H322M lung; 64.8% in the experiment on HOP-62 NSCLC; 84.3% in the experiment on NCI-H460 lung; 103% with HOP-92 NSCLC. Besides, the growth in the experiment with NCI-H522 lung was 72.7%; with A549/ATCC NSCLC, 71.7%; in the experiment on 786-0 renal, 96.2%; with COLO 205 colon, 107%.
As to `Cc1ccc(S(=O)(=O)n2cc(CNc3ccc(N4CCOCC4=O)cc3)c3ccccc32)cc1`, the growth with NCI-H23 lung is 87.8%; with NCI-H226 lung it was 92.4%; in the experiment on NCI-H322M lung it was 100%; in the experiment with HOP-62 NSCLC it was 84.6%; in the experiment on NCI-H460 lung, 99.8%; in the experiment on HOP-92 NSCLC it was 38.6%. The growth was -10.5% (active) in the experiment with NCI-H522 lung, 103% with A549/ATCC NSCLC, 92.3% with 786-0 renal and 85.1% in the experiment on COLO 205 colon.
As for `O=C(c1ccccc1)c1c(/C=C/c2ccc(Cl)cc2)nc2ccccc2c1/C=C/c1cccs1`, the growth was 102% with NCI-H23 lung; 92.4% in the experiment with NCI-H226 lung; 89.4% in the experiment with NCI-H322M lung; 106% with HOP-62 NSCLC; 107% in the experiment on NCI-H460 lung; 87.3% in the experiment on HOP-92 NSCLC. For the same compound, the growth in the experiment with NCI-H522 lung is 88.6%; in the experiment on A549/ATCC NSCLC, 92.9%; in the experiment with 786-0 renal, 94.9%; in the experiment on COLO 205 colon, 103%.
For the compound `COc1cc(C(=O)c2cc(C)c3[nH]c4ccc(Cl)cc4c3c2C)cc(OC)c1OC`, the growth was 13.8% with NCI-H23 lung; 54.8% with NCI-H226 lung; 33% in the experiment with NCI-H322M lung; 40% with HOP-62 NSCLC; 4.97% (active) in the experiment on NCI-H460 lung; 38.6% in the experiment with HOP-92 NSCLC. For the same compound, the growth in the experiment with NCI-H522 lung is 35.5%; with A549/ATCC NSCLC it was 19.6%; with 786-0 renal, 19.6%; in the experiment with COLO 205 colon, 11%.
`Nc1nc(N)c2c(n1)NC(c1ccccc1)C1CCc3ccccc3C1=N2` (stereo not given): the growth is 39.3% in the experiment with NCI-H23 lung; 53.3% in the experiment with NCI-H226 lung; 64.4% in the experiment with NCI-H322M lung; 70.2% in the experiment on HOP-62 NSCLC; 18.5% with NCI-H460 lung; 72.2% in the experiment with HOP-92 NSCLC. For the same compound, the growth was 89.9% in the experiment with NCI-H522 lung, 63.4% in the experiment with A549/ATCC NSCLC, 55.1% with 786-0 renal and 27.6% in the experiment with COLO 205 colon.
Regarding `N#CCN1C(=O)C2C3=C(CCCC3)SC2N=C1CN1CCCC1` (stereo not given), the growth with NCI-H23 lung was 97.9%; in the experiment on NCI-H226 lung it was 87.5%; in the experiment on NCI-H322M lung, 91.2%; in the experiment with HOP-62 NSCLC it was 89.6%; in the experiment with NCI-H460 lung, 117%; in the experiment with HOP-92 NSCLC, -1.97% (active). The growth is 92.5% in the experiment on NCI-H522 lung, 93.1% with A549/ATCC NSCLC, 92% with 786-0 renal and 122% in the experiment with COLO 205 colon.
In the case of `COc1ccc2occ(C3=C(c4c[nH]c5ccccc45)C(=O)N(O)C3=O)c2c1`, the growth in the experiment with NCI-H23 lung is 86.3%; in the experiment on NCI-H226 lung it was 78.7%; in the experiment on NCI-H322M lung it was 93.7%; in the experiment on HOP-62 NSCLC, 86.3%; in the experiment on NCI-H460 lung, 95.4%; in the experiment with HOP-92 NSCLC it was 87.8%. Moreover, the growth in the experiment with NCI-H522 lung was 58.1%; in the experiment with A549/ATCC NSCLC, 93.6%; in the experiment with 786-0 renal, 91.3%; in the experiment with COLO 205 colon it was 98.5%.
On to `COc1cccc2c1C(=O)c1c(O)c3c(c(O)c1C2=O)CC(O)(/C(C)=N/NC(=O)CCCCC(=O)N/N=C(\C)C1(O)Cc2c(O)c4c(c(O)c2C(OC2CC(N)C(O)C(C)O2)C1)C(=O)c1c(OC)cccc1C4=O)CC3OC1CC(N)C(O)C(C)O1` (stereo not given), for which the growth was -31.9% [5 µM] (active) with NCI-H23 lung; -56.1% [5 µM] (active) with NCI-H226 lung; -10.2% [5 µM] (active) in the experiment with NCI-H322M lung; -1.23% [5 µM] (active) in the experiment on HOP-62 NSCLC; -10.2% [5 µM] (active) in the experiment with NCI-H460 lung; -50.7% [5 µM] (active) with HOP-92 NSCLC. Further, the growth in the experiment with NCI-H522 lung is -57.7% [5 µM] (active); with A549/ATCC NSCLC, -22% [5 µM] (active); in the experiment with 786-0 renal, 4.75% [5 µM] (active); with COLO 205 colon it was -91.9% [5 µM] (active).
For the compound `Cc1ccc(C2SCC(=O)N2Cc2ccccc2)cc1` (stereo not given), the growth in the experiment on NCI-H23 lung was 100%; in the experiment on NCI-H226 lung, 96%; with NCI-H322M lung, 95.6%; with HOP-62 NSCLC, 104%; in the experiment on NCI-H460 lung, 115%; in the experiment on HOP-92 NSCLC, 81.7%. In addition, the growth in the experiment with NCI-H522 lung is 83.6%; with A549/ATCC NSCLC, 102%; with 786-0 renal, 89.2%; in the experiment on COLO 205 colon, 109%.
As for `Cc1cc(Cl)nc(NCc2cc(Nc3ccnc4cc(Cl)ccc34)ccc2F)n1`, the growth is 41.5% in the experiment with NCI-H23 lung; 64.2% in the experiment with NCI-H226 lung; 79.6% with NCI-H322M lung; 76.7% in the experiment with HOP-62 NSCLC; 34.8% with NCI-H460 lung; 40.4% in the experiment with HOP-92 NSCLC. In addition, the growth with NCI-H522 lung was 45.1%; with A549/ATCC NSCLC it was 58.5%; in the experiment on 786-0 renal it was 76%; in the experiment with COLO 205 colon, 75.8%.
